Experimental data from PubChem BioAssay AID1159580 (chemical genetic matrix, 2015).
The campaign covered roughly 5,500 compounds. About 2,000 (36%) were called active. Another 18% or so got no clear call; they are omitted. No stated cut-off is given here; in the data, active means normalized growth mostly below about 0.91 (no sharp cut-off); inconclusive means no clear call, values can overlap the other calls; inactive means mostly above about 0.92. Some of the results follow.

Test: chemical genetic growth profiling, strain panel (AID 1159580);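 further: tested at 20 µM; growth read once vehicle control cultures reached saturation at 30 °C; 1 = growth at the plate median or of vehicle wells; lower values mean less growth of the strain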
Details: S. cerevisiae deletion strains, growth OD

Measured: normalized growth

C[C@H]1CC2C3CCC4=CC(=O)C=C[C@]4(C)[C@@]3(Cl)[C@@H](O)C[C@]2(C)[C@@]1(O)C(=O)CO (stereo partly drawn)
inactive: locus YAL013W, strain DEP1, hits give low values 0.982 | locus YAL040C, strain CLN3, hits give low values 1.03 | locus YCL061C, strain MRC1 (second series), hits give low values 1.01 | locus YER002W, strain NOP16, hits give low values 0.997 | locus YGR078C, strain PAC10, hits give low values 0.989 | locus YGR229C, strain SMI1, hits give low values 0.994 | locus YJR075W, strain HOC1, hits give low values 1.01 | locus YMR263W, strain SAP30, hits give low values 1.01 | locus YNL153C, strain GIM3, hits give low values 0.981 | locus YNL175C, strain NOP13, hits give low values 0.994 | locus YNL197C, strain WHI3, hits give low values 0.934 | locus YNL224C, strain SQS1, hits give low values 0.967 | locus YOR083W, strain WHI5 (second series), hits give low values 0.954
